Data from PubChem BioAssay AID1963316 (National Center for Advancing Translational Sciences (NCATS), 2024).
Inconclusive results are not listed. Unmarked numbers belong to inactive results. Calls come from the whole dose curve.

Each compound was assayed against Tyrosine-protein kinase ABL1 (Homo sapiens) (UniProt P00519) (assay: ABL1 kinase (ABL1-N-HiBiT) SDR gain of signal screen - plus ATP). Conditions: purified ABL1-N-HiBiT enzyme, HiBiT luminescence with 50 uM ATP, 30 min; series mostly up to 57.5 µM; signal gain, positive = increase: at the top concentration.
Text: National Center for Advancing Translational Sciences (NCATS),
National Institute of Health (NIH), Maryland
Discovery and optimization of novel protein-binding ligands underlies many of the methods and applications of biology, drug discovery, clinical diagnostics, and environmental toxicology. Assays for detecting the interaction of, for example, a molecule with a macromolecular target also referred to here as the target of interest (TOI) is dependent on a compatible output technology. Depending on the nature and knowledge surrounding the TOI, whether a receptor, enzyme, regulatory subunit or scaffold, or a sequence-defined nucleic acid folded into a complex tertiary structure, assay strategies can vary widely.
Here we exploit ligand-biased changes in the structural dynamics of the target protein to control reporter alpha complementation allowing a non-competitive, non-functional, non-separation measure of ligand-target interaction.
Secondly, we show the specificity and sensitivity of the SDR for the Abelson tyrosine kinase (ABL1) compared to the serine/threonine protein kinase A, using an enriched chemical library of 128 compounds selected, in part, for activity annotated with ABL1 kinase activity using the Pharos database (3).
(1) A. S. Dixon et al., NanoLuc Complementation Reporter Optimized for Accurate Measurement of Protein Interactions in Cells. ACS Chem Biol 11, 400-408 (2016).
Chemistry & Biology, 19, 1060 - 1072 (2012).
(3) K. J. Kelleher et al., Pharos 2023: an integrated resource for the understudied human proteome. Nucleic Acids Res 51, D1405-D1416 (2023).
PROTOCOL TABLE (as described by Inglese J, Shamu CE and Guy RK. 2007)
SEQUENCE No. (e.g., 1, 2, 3, etc.); […] (e.g., C. elegans, Compounds, Incubation, Read, etc.); VALUE and DESCRIPTION.
1. Reagent. Dispense 4 uL ABL1-N-HiBiT enzyme per well at a final enzyme concentration of 10 nM in buffer with 50 uM ATP (SDR assay) into columns 2-48 of four replicate Greiner 1536-well white, solid bottom high base, medium plates per assay. Dispense respective buffer without enzyme at 4 uL/well in column 1 of assay plates using BioRaptr 2.
2. Compounds. Library compounds added at 23 nL/well by pin transfer. DMSO neutral control and imatinib positive control added at 25 nL/well, transfer by Mosquito dispenser.
3. Incubation. Incubate enzyme and compounds at room temperature for 30 min, protected from light.
4. Reagent. (SDR assay) Add 3 uL/well of Nano-Glo HiBiT reagent (Promega) to assay plates with ATP.
5. Incubation. (SDR assay) Incubate enzyme solution and HiBiT reagent at room temperature for 10 min, protect from light.
6. Detector. (SDR assay) Luminescence measured using CCD-based camera (ViewLux) with settings as follows: Exposure, 1 sec; Gain, High; Speed, Slow; Binning, 2X.
Inglese J, Shamu CE and Guy RK, Reporting data from high throughput screening of small molecule libraries, Nature Chemical Biology, 2007, 3(8): 438-441. doi.org/10.1038/nchembio0807-438.

Sequence of Tyrosine-protein kinase ABL1 (Homo sapiens) (P00519 whole entry, looked up): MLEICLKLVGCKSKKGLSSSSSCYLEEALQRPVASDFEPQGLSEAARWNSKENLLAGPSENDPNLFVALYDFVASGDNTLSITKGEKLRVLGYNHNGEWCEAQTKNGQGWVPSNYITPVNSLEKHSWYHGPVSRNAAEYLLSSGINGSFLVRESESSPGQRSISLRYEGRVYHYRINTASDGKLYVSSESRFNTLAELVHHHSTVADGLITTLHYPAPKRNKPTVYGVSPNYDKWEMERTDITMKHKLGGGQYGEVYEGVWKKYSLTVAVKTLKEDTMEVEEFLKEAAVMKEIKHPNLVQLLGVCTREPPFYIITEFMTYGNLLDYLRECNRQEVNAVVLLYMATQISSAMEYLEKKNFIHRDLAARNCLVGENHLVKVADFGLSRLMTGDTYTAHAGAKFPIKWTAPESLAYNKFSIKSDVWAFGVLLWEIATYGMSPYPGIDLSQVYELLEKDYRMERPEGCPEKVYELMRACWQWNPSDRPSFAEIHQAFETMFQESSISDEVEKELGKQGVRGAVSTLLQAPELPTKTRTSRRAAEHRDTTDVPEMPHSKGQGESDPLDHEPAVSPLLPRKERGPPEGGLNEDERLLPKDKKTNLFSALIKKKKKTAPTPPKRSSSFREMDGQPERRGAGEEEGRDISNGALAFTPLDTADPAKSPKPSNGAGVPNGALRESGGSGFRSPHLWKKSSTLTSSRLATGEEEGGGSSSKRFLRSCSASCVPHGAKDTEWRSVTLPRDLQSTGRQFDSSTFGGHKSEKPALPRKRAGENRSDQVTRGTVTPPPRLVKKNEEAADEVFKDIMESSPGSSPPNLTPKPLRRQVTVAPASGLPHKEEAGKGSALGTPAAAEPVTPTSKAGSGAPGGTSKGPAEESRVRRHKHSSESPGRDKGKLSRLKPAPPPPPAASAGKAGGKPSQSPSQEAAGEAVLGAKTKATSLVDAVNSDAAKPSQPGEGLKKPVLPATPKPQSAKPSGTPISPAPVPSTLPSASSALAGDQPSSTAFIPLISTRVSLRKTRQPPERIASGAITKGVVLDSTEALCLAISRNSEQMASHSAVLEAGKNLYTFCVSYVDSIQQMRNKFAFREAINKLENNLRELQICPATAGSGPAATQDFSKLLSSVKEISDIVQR

| Structure (SMILES) | signal gain, positive = increase |
| --- | --- |
| C/C(O)=C(\C#N)C(=O)Nc1cc(Br)ccc1Br | -66.9% |
| O=C(NCCCNc1nc(Nc2ccc(N3CCOCC3)cc2)ncc1C1CC1)C1CCC1 | 8.48% |
| O=[N+]([O-])O[C@H]1CO[C@H]2[C@@H]1OC[C@H]2O[N+](=O)[O-] | 2.28% |
| N#Cc1cn([C@@H]2O[C@H](CO)[C@H](O)[C@@H]2O)c2ncnc(N)c12 | 16.4% |
| Cc1[nH]nc2ccc(-c3cncc(OC[C@@H](N)Cc4c[nH]c5ccccc45)c3)cc12 | -0.858% |
| CCNC(=O)C[C@@H]1N=C(c2ccc(Cl)cc2)c2cc(OC)ccc2-n2c(C)nnc21 | -4.29% |
